Source: PubChem BioAssay (National Center for Advancing Translational Sciences (NCATS))
Tau fluor counter: counter-screen for tau fibril formation inhibitors | 280,000 compounds, 0.93% hits | Potency, µM (top dose mostly 57.7 µM) | tau K18 P301L Alexa594 fluorescence, heparin fibrillization; further: nearly all actives have a fitted effect of over 55% in size
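Human K18 P301L tau (15 uM unlabeled plus 0.24 uM Alexa 594-labeled, final) in 100 mM sodium acetate pH 7 was mixed with compound and 20 uM heparin and incubated 6 hr at 37 C.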
NPSR antagonist: antagonists of human neuropeptide S receptor cAMP signaling; 220,000 compounds, 1% hits; Potency, µM (doses to about 38.3 µM), hits mostly inhibitors; CHO-NPSR cells, cAMP TR-FRET, antagonist mode; Q6W5P4; AID 1461; further: nearly all actives have a fitted effect of over 50% in size
Target sequence (Q6W5P4 whole entry, looked up): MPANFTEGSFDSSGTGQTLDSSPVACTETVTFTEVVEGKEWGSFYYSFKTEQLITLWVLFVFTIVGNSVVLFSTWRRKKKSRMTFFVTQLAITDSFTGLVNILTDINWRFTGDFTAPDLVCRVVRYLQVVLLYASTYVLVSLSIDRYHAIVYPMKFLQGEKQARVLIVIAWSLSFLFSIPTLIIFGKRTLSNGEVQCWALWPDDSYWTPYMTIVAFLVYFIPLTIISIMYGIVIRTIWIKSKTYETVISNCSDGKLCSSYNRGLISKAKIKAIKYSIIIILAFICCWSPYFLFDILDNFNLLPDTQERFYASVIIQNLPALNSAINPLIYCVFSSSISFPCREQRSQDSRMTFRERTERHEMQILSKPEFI
Tau fibril FP: inhibitors of human tau fibril formation. AID 1468. 280,000 compounds, 0.39% hits. K18 P301L tau heparin fibrillization, Alexa594 FP, 6 h. Potency, µM (highest dose often 57.7 µM), actives largely listed as inhibitors; further: nearly all actives have a fitted effect of over 55% in size
Target sequence (P10636 561-689 P618L limits assumed): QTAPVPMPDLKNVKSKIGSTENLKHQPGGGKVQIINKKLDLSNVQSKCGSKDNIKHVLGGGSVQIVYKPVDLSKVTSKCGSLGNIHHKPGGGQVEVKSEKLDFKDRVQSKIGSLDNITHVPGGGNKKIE
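Steps: dispense K18 P301L tau (15 uM plus 0.24 uM Alexa 594 tracer, final) in pH 7 sodium acetate; add compound; add heparin (20 uM final); incubate 6 hr, 37 C; add ThT (30 uM final); after 1 hr ambient, read FP.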
Tau ThT inhib: blocks human tau fibril formation measured by thioflavin T; P10636; recombinant tau K18 P301L (four-repeat tau fragment), heparin-induced fibrillization, ThT fluorescence; Potency, µM (top dose mostly 57.4 µM), actives largely listed as inhibitors; 270,000 compounds, 2.1% hits; AID 1460; further: nearly all actives have a fitted effect of over 55% in size
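Heparin-induced (20 uM) aggregation of recombinant human K18 P301L tau, 15 uM unlabeled with 0.24 uM labeled, pH 7 acetate buffer, 6 hr at 37 C with compound. Fibrils quantified by 30 uM ThT fluorescence after 1 hr ambient incubation.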
Luc counter: blocks Kinase-Glo luciferase, a counter-screen artifact; Potency, µM (highest dose often 38.3 µM), hits mostly inhibitors; Kinase-Glo luciferase, ATP luminescence, 8 min; 200,000 compounds, 0.28% hits; further: nearly all actives have a fitted effect of over 60% in size
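Compounds were added to a substrate mix at pH 7.2 (50 mM imidazole, 10 uM ATP, within the enzyme's linear range), followed by Kinase-Glo detection reagent; luminescence was measured after 8 minutes at ambient temperature.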
Of the large screens only hits and unclear results are named; the others gave an inactive call; [ ] = remark or other dose. An excerpt weighted towards active compounds, which were near 3.3% of everything screened. The call rests on the fitted dose curve; in most records, active means well fitted curve in the direction sought with a large enough effect; inconclusive means small, poorly fitted or top-dose-only effect, or another doubt; inactive means no such curve, though single readings can be large; an effect the other way counts as inactive or inconclusive.

COc1ccc2c(n1)Sc1nc3ccccc3nc1N2	Tau fluor counter 4µM[quencher], Tau ThT inhib 1µM (no result: Luc counter)
COc1cccc(CNC(=O)Cn2ncn3nc(-c4cccs4)cc3c2=O)c1	none (no result: NPSR antagonist, Luc counter)
NN/C(=C\[N+](=O)[O-])Nc1ccccc1	Tau fluor counter inconclusive, Tau ThT inhib inconclusive
COc1ccc(C(=O)NCCNc2ccccc2[N+](=O)[O-])cc1	Tau ThT inhib 8.91µM
CCCCC1=CC2=C(OC(C)=O)C(=O)C(C)(OC(=O)C3CCCC3)C(=O)C2=CO1 (stereo not drawn)	Tau fluor counter inconclusive, Tau fibril FP inconclusive, Tau ThT inhib 28µM (no result: NPSR antagonist)
Cc1ccccc1-n1c(=O)c2ccccc2n2cnnc12	none
Nc1ccc(C(=O)N/N=C\C=C\c2ccc([N+](=O)[O-])cc2)cc1	Tau ThT inhib 2.8µM
COc1ccccc1C(=O)NNC(=S)NC(=O)c1sc2ccccc2c1Cl	Tau ThT inhib 7.08µM
OCC(CO)(CO)N=Cc1c(O)ccc2ccccc12	Tau fluor counter inconclusive, Tau fibril FP inconclusive, Tau ThT inhib 25.1µM
COC(=O)c1ccccc1NC(=O)c1cc(CN2CCCC2)on1	none (no result: NPSR antagonist, Luc counter)
CC1CCCCN1CCCNC(=O)c1ccc2c(c1)sc1nc(-c3ccc(F)cc3)cn12 (stereo not drawn)	none (no result: NPSR antagonist, Luc counter)
CCNC(=S)NNC(=O)c1cc(-c2cccc(OCC)c2)nc2ccccc12	none
COc1ccc(-c2nc(N3CCCCCC3)sc2C(=O)c2ccccc2)cc1	NPSR antagonist 5µM
COc1cc(O)oc1C=Nc1ccc(Cl)cc1	Tau fibril FP inconclusive, Tau ThT inhib inconclusive
NC(=O)CC(NC(=O)c1ccccc1)c1ccc(NCCc2cccc(F)c2)c([N+](=O)[O-])c1 (stereo not drawn)	Tau ThT inhib 16µM (no result: Luc counter)
CN(C)c1ccc(/C=N\NC(=O)c2cccc3cc[nH]c23)cc1	Tau fluor counter inconclusive, NPSR antagonist inconclusive, Tau ThT inhib 10µM (no result: Luc counter)
COCCn1c(C)cc(O)c(C(c2ccc(OC)cc2)N2CCCCC2)c1=O (stereo not drawn)	Tau ThT inhib inconclusive (no result: NPSR antagonist, Luc counter)
COc1ccc2ccccc2c1/C=N/NC(=O)c1cccc(Br)c1	Tau fibril FP inconclusive, Tau ThT inhib inconclusive
Cc1ccc2[nH]cc(C(c3ccccc3)c3cccs3)c2c1 (stereo not drawn)	Tau fluor counter 7.9µM[quencher], Tau fibril FP inconclusive, Tau ThT inhib inconclusive (no result: NPSR antagonist, Luc counter)
NNc1cc([N+](=O)[O-])cc2c1C(=O)N(Cc1ccccc1)S2=O (stereo not drawn)	Tau fibril FP inconclusive, Tau ThT inhib 25µM
Oc1c(/C=C/C=C/C=Nc2ccccc2)sc(=S)n1Cc1ccccc1	Tau fluor counter inconclusive, Tau fibril FP inconclusive, Tau ThT inhib 1.8µM (no result: Luc counter)
Cc1[nH][nH]c(=O)c1C(c1ccc(-c2ccc(Cl)c(Cl)c2)o1)c1c(C)[nH][nH]c1=O	Tau fluor counter inconclusive, Tau fibril FP inconclusive, Tau ThT inhib 8.91µM
CC(CNC(=O)Cn1c(-c2cccs2)cc2cc(Cl)ccc21)c1ccccc1 (stereo not drawn)	none (no result: NPSR antagonist, Luc counter)
Cc1ccc(CSc2nc3ccc(NC(=O)CC(C)C)cc3s2)cc1	none (no result: NPSR antagonist, Luc counter)
Cc1ccc2[nH]c3c(N4CCc5ccccc5C4)ncnc3c2c1	Tau fluor counter 25µM[quencher], NPSR antagonist inconclusive, Tau fibril FP inconclusive, Tau ThT inhib inconclusive
CC1Cc2ccccc2N1S(=O)(=O)c1nnc(NC(=O)c2ccccc2Br)s1 (stereo not drawn)	Tau fluor counter inconclusive, Tau ThT inhib 13µM (no result: NPSR antagonist, Luc counter)
COc1ccc(C(=O)/C=C/c2ccc(OC)cc2OC)c(O)c1	Tau ThT inhib 17.8µM (no result: Luc counter)
C=CCNc1nc2c3ccccc3n(C(C)=O)c2s1	Tau fluor counter inconclusive, Tau fibril FP inconclusive, Tau ThT inhib 28.2µM
Cc1ccc(/C(C#N)=C\c2ccc(N3CCOCC3)o2)cc1	Tau fluor counter inconclusive, NPSR antagonist inconclusive, Tau fibril FP inconclusive, Tau ThT inhib 10µM
Oc1c(C(c2ccccc2Cl)N2CCCC2)ccc2cccnc12 (stereo not drawn)	NPSR antagonist 10µM, Tau ThT inhib inconclusive
Cc1ccc(NCCC(=O)c2cccc([N+](=O)[O-])c2)cc1	Tau fluor counter inconclusive, Tau fibril FP inconclusive, Tau ThT inhib inconclusive
Cc1[nH][nH]c(=O)c1C(c1ccc(-c2ccc(C(=O)O)cc2)o1)c1c(C)[nH][nH]c1=O	Tau fibril FP inconclusive, Tau ThT inhib 11.2µM, Luc counter inconclusive
O=C(O)c1cc2cc(Cc3cccnc3)ccc2o1	none
COc1ccc(-c2ccc(C(c3c(C)[nH][nH]c3=O)c3c(C)[nH][nH]c3=O)o2)c([N+](=O)[O-])c1	Tau fibril FP inconclusive, Tau ThT inhib 7.94µM
CCCN1CCN(c2ncnc3sc(C(=O)Nc4ccc(OC(F)(F)F)cc4)c(C)c23)CC1	none (no result: NPSR antagonist, Luc counter)
COn1c2c(c3c4nonc4ccc31)CCCC2	Tau fluor counter inconclusive, Tau fibril FP inconclusive, Tau ThT inhib 14.1µM
COc1ccccc1-c1noc(-c2ccc(NCc3ccco3)c([N+](=O)[O-])c2)n1	none (no result: NPSR antagonist, Luc counter)
Cc1ccc(CNc2ccc(O)cc2)cc1	Tau fluor counter inconclusive, Tau fibril FP 8.9µM, Tau ThT inhib 3.5µM
COc1ccc2nc(N3CCC(C)CC3)c(C#N)cc2c1	Tau fluor counter inconclusive, Tau fibril FP inconclusive, Tau ThT inhib 35µM
CC(=O)c1ccc(NS(=O)(=O)c2ccc(-n3cccn3)cc2)cc1	none (no result: NPSR antagonist, Luc counter)
CCCN1CCc2c(sc(NC(=S)NC(=O)c3ccccc3)c2C#N)C1	Tau fluor counter inconclusive, Tau ThT inhib 15.8µM
CCCN1C=CC(=C/C=C(\C#N)C(=O)OCC)C=C1	NPSR antagonist inconclusive, Tau ThT inhib inconclusive
O=C(CCNc1ccccc1)c1cccc([N+](=O)[O-])c1	none (no result: Luc counter)
C=CCc1cccc2cc(-c3nc4ccc(C)cc4[nH]3)c(=O)oc12	Tau ThT inhib inconclusive (no result: NPSR antagonist, Luc counter)
COc1ccc(/C=C/C(=O)/C=C/c2ccc(OC)cc2OC)c(OC)c1	Tau fibril FP inconclusive, Tau ThT inhib inconclusive (no result: NPSR antagonist)
Cc1[nH][nH]c(=O)c1N=Nc1ccc(Cl)cc1	Tau ThT inhib 8.9µM
C=C(C(=O)c1ccccc1)C(C)C(=C)C(=O)c1ccccc1	NPSR antagonist 10µM, Tau ThT inhib 28µM
CN(C)S(=O)(=O)c1cc(NC(=O)CSc2ncc(C(F)(F)F)cc2Cl)ccc1Cl	Tau fluor counter inconclusive, Tau fibril FP 28µM
Cc1ccc(OC(C)C(=O)N=Nc2c(O)[nH]c3ccc([N+](=O)[O-])cc23)cc1 (stereo not drawn)	Tau fluor counter 15.8µM[quencher], Tau ThT inhib inconclusive (no result: Luc counter)
COc1cccc(-c2nc(CS(=O)(=O)CC(=O)N3CCN(c4ccccc4)CC3)c(C)o2)c1	Tau ThT inhib inconclusive (no result: NPSR antagonist, Luc counter)
CN1/C(=C/C=C(C#N)C#N)C=Cc2ccccc21	Tau fluor counter inconclusive, NPSR antagonist inconclusive, Tau fibril FP 25µM, Tau ThT inhib inconclusive (no result: Luc counter)
CCN(c1ccccc1)S(=O)(=O)c1nnc(NC(=O)C2CCCCC2)s1	Tau ThT inhib 3.5µM (no result: NPSR antagonist, Luc counter)
